Screening data (PubChem)
Many of the other results were omitted from the sample, so hits are more common in it than they were.
IDE exosite FP: displaces the probe from the exo-site of human IDE; P14735; purified IDE, FL-6b probe fluorescence polarization; stronger effect = lower value; z-score at 20 µM; 17,000 compounds, 6.3% hits;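 active = z-score of -3 or lower, meaning strong loss of probe binding signal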;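 also: His-tagged human IDE residues 42-1019 made in E. coli with 30 nM FL-6b probe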
Target sequence (P14735 42-1019 limits assumed): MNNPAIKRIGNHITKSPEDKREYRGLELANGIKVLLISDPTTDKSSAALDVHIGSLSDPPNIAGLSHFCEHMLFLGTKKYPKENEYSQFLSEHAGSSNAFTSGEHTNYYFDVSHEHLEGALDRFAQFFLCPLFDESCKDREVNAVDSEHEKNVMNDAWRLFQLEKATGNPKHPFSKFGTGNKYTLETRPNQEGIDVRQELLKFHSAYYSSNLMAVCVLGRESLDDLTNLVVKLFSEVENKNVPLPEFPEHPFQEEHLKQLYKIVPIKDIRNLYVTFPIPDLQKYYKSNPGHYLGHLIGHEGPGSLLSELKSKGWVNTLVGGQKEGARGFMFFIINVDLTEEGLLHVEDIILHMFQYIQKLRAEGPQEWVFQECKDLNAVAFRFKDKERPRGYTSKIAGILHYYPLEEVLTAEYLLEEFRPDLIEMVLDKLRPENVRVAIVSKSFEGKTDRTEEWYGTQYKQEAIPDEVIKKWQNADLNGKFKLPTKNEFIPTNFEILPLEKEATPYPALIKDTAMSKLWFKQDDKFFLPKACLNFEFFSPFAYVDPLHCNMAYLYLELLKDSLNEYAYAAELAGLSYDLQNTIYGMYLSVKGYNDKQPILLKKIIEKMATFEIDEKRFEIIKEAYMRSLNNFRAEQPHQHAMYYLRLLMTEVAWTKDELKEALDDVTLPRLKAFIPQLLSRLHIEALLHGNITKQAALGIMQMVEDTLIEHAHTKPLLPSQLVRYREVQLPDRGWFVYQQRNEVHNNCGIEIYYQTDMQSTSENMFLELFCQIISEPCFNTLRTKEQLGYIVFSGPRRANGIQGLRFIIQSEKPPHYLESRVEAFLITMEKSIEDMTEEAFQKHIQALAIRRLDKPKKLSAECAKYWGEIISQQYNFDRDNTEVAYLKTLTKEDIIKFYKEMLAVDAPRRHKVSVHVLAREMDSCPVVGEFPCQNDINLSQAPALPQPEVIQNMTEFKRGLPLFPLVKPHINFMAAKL
The depositor's hits bear a star.

SMILES	IDE exosite FP
CCC(=O)N1CC(=O)N2[C@H](CO)[C@H](c3ccc(C#Cc4cccc(OC)c4)cc3)[C@H]2C1	-9.8*
O=C(Nc1cc(F)ccc1F)N1CCCCN2[C@H](C1)[C@H](c1ccc(-c3ccncc3)cc1)[C@@H]2CO	2.6
O=C(Cc1cccnc1)N1CC(=O)N2[C@H](CO)[C@H](c3ccc(-c4cccc(F)c4)cc3)[C@@H]2C1	-0.91
O=C(Nc1ccccc1F)N1CCCCN2[C@@H](CO)[C@H](c3ccc(C#Cc4cccnc4)cc3)[C@@H]2C1	-4.7*
COCC(=O)N1CC(=O)N2[C@@H](CO)[C@H](c3ccc(-c4ccccc4)cc3)[C@@H]2C1	-0.89
C[C@H](O)C#Cc1ccc([C@H]2[C@H](CO)N3CCCCN(S(=O)(=O)c4ccccc4)C[C@@H]23)cc1	3.7
O=C(NC[C@H]1N[C@H](CO)[C@@H]1c1ccccc1)C1CCC1	0.4
C/C=C/c1ccc([C@@H]2[C@H](CO)N(C(C)=O)[C@H]2CN(C(C)=O)C2CCCC2)cc1	-0.46
CN(C)CC(=O)N1[C@@H](C#N)[C@@H](c2ccc(C#CC3CC3)cc2)[C@@H]1CO	2.3
O=C(NC1CCCCC1)N1CC(=O)N2[C@H](CO)[C@H](c3ccc(/C=C/c4ccccc4)cc3)[C@H]2C1	-6.7*
O=C1CN(Cc2ccc(F)cc2)C[C@H]2[C@@H](c3ccc(-c4cccnc4)cc3)[C@H](CO)N12	0.5
COc1ccc2c3c([nH]c2c1)[C@H](CO)N(Cc1ccncc1)CC31CN(C(=O)CN(C)C)C1	-0.94
CCCNC(=O)N1CC2(CN(CC3CCCCC3)C2)c2c(n(C)c3cc(OC)ccc23)[C@H]1CO	0.43
C[C@@H](NC(=O)C[C@H]1C[C@@H]2c3cc(NS(=O)(=O)c4ccc(F)cc4)ccc3O[C@@H]2[C@@H](CO)O1)c1ccccc1	1.8
O=C(C1CC1)N1CC(=O)N2[C@@H](CO)[C@H](c3ccc(-c4ccccc4F)cc3)[C@@H]2C1	0.71
COc1ccc2c3c([nH]c2c1)[C@@H](CO)N(CC1CC1)CC31CCN(C(=O)Nc2cccc(F)c2)CC1	-0.92
COc1ccccc1-c1ccc([C@H]2[C@@H](CO)N(C(=O)C3CCCCC3)[C@H]2C#N)cc1	-3.3*
O=C(c1cnccn1)N1CC(=O)N2[C@H](CO)[C@@H](c3ccc(-c4ccc(F)cc4)cc3)[C@@H]2C1	2.6
COc1ccc(C(=O)Nc2ccc3c(c2)C(=O)N(C)[C@H]2CC[C@H](CC(=O)NCC4CC4)O[C@H]2CO3)cc1	-3.6*
CC(=O)NC[C@H]1[C@@H](c2ccccc2)[C@@H](CO)N1C(=O)Cc1cccnc1	4.2
O=C(Cc1ccccc1)N1CC(=O)N2[C@H](CO)[C@H](c3ccc(C#Cc4ccccc4)cc3)[C@@H]2C1	-7*
OC[C@@H]1[C@H]2c3ccccc3NC[C@H]2N1CC1CCOCC1	2.2
C[C@@H]1CN([C@@H](C)CO)C(=O)c2cccc(NS(=O)(=O)c3cn(C)cn3)c2O[C@H]1CN(C)Cc1ccc(Oc2ccccc2)cc1	1.2
O=C(c1ccccn1)N1CC(=O)N2[C@H](C1)[C@@H](c1ccc(-c3cccc(F)c3)cc1)[C@@H]2CO	-7.7*
COc1ccc(-c2ccc3c(c2)[C@@H]2[C@@H](CCN2C(=O)c2ccncc2)[C@H](CO)N3C)cc1	0.28
SMILES	IDE exosite FP
O=C(C[C@H]1CC[C@H]2[C@@H](COC[C@H](O)CN2CCC(F)(F)F)O1)NCc1ccc2c(c1)OCO2	0.23
O=C(NC1CCCC1)N1CCCCN2[C@@H](CO)[C@H](c3ccc(-c4ccccc4)cc3)[C@@H]2C1	-3*
Cc1ccccc1-c1ccc([C@@H]2[C@@H](CO)N3C(=O)CN(C(=O)c4ccncc4)C[C@H]23)cc1	-2.3
O=C(c1ccc2c(c1)OCO2)N1CC(=O)N2[C@H](C1)[C@@H](c1ccc(C#CCC3CCCC3)cc1)[C@@H]2CO	2
O=C(Nc1ccc2c(c1)[C@@H]1C[C@@H](CC(=O)N3CCc4ccccc4C3)O[C@H](CO)[C@@H]1O2)c1ccc2c(c1)OCO2	-0.09
COCC(=O)N1CC(=O)N2[C@H](C1)[C@H](c1ccc(C#Cc3cccnc3)cc1)[C@@H]2CO	1.4
C[C@H](CO)N1C[C@H](C)[C@H](CN(C)C(=O)Nc2cccc(Oc3ccccn3)c2)OCc2cnnn2CCCC1=O	0.23
Cc1cccc(-c2ccc([C@H]3[C@H](CO)N4CCCCN(S(=O)(=O)c5ccccc5C)C[C@@H]34)cc2)c1	1.3
CCC(=O)Nc1ccc2c(c1)C(=O)N(C)C[C@@H](OC)[C@@H](C)CN(C(=O)Cc1cccnc1)[C@@H](C)CO2	1.5
COc1cccc(-c2ccc([C@@H]3[C@@H](CO)N4CCCCN(CC5CC5)C[C@H]34)cc2)c1	-1.8
COc1ccc(S(=O)(=O)N2CCCCN3[C@H](CO)[C@H](c4ccc(C5=CCCC5)cc4)[C@H]3C2)cc1	4.8
Cc1ccccc1-c1ccc([C@H]2[C@H]3CN(CC4CCOCC4)CCCCN3[C@H]2CO)cc1	-6.9*
O=C(NC[C@@H]1N[C@@H](CO)[C@H]1c1ccccc1)C1CCCC1	2.3
COc1ccc(-c2ccc([C@@H]3[C@@H](C#N)N(C(=O)C4CCCC4)[C@H]3CO)cc2)cc1	0.9
COc1cccc(C#Cc2ccc([C@@H]3[C@H]4CN(C(C)=O)CC(=O)N4[C@H]3CO)cc2)c1	-3.9*
C[C@H](CO)N1C[C@H](C)[C@H](CN(C)Cc2ccc3c(c2)OCO3)OCCCC[C@H](C)Oc2ccc(NS(=O)(=O)c3cn(C)cn3)cc2C1=O	1.6
N#C[C@H]1[C@H](c2ccccc2C2=CCCCC2)[C@H](CO)N1C(=O)c1ccccn1	0.092
COc1cccc(-c2ccc3c(c2)[C@H]2[C@H](CCN2S(=O)(=O)C2=NC(C)C=N2)[C@H](CO)N3C)c1 (stereo partly drawn)	1.2
O=C(c1ccc(F)cc1)N1CC(=O)N2[C@H](CO)[C@H](c3ccc(/C=C/c4ccccc4)cc3)[C@@H]2C1	1.2
COc1ccccc1-c1ccc([C@H]2[C@H](C#N)N(C(=O)C3CC3)[C@H]2CO)cc1	-10*
COc1cccc(C#Cc2ccc([C@H]3[C@@H](CO)N4C(=O)CN(C(=O)C5CC5)C[C@H]34)cc2)c1	-9.5*
COc1ccc(-c2ccc([C@H]3[C@@H](C#N)N(C(=O)C4CC4)[C@@H]3CO)cc2)cc1	0.4
COc1cccc(C#Cc2ccc([C@H]3[C@@H](CO)N4C(=O)CN(C(=O)Cc5cccnc5)C[C@H]34)cc2)c1	-2
CC(=O)N(C)C[C@@H]1[C@@H](c2ccc(-c3cccc(C#N)c3)cc2)[C@H](CO)N1C(C)=O	4.9
CC(C)(O)C#Cc1ccc([C@H]2[C@H]3CN(C(=O)c4cccnc4)CCCCN3[C@H]2CO)cc1	0.85
CCC(=O)N1CCCCN2[C@H](CO)[C@@H](c3ccc(-c4cccc(C(=O)N(C)C)c4)cc3)[C@H]2C1	-0.2
CC(=O)N1CCCCN2[C@H](C1)[C@H](c1ccc(C#Cc3ccccc3F)cc1)[C@@H]2CO	-4.7*
COc1cccc(-c2ccc([C@@H]3[C@@H](CO)N4CCCCN(S(=O)(=O)c5cn(C)cn5)C[C@H]34)cc2)c1	1.4
O=C(c1ccncc1)N1CCCCN2[C@H](C1)[C@@H](c1ccc(C#Cc3ccccn3)cc1)[C@@H]2CO	0.83
COc1cccc(-c2ccc([C@H]3[C@H](CO)N4CCCCN(CC5CC5)C[C@@H]34)cc2)c1	-0.72
